Among the data in the supplement of paper PMC13380429 are SARS-CoV-2 infection rate values, retold here.

Unmarked numbers belong to inactive results.

The test system of the assay is Vero E6 infected with SARS-CoV-2. Description: SARS-CoV-2 infection rate relative to infected DMSO; higher = more infection, active = 60 or less. The following applies: 24 h.
Regarding `COCCOc1ccc2c(c1)ncn2-c1ccc2cccc(N3CCC(N)CC3)c2n1` (0.833333 µM), the SARS-CoV-2 infection rate was 106%.

For `CO[C@@]1(NC(=O)C(C(=O)O)c2ccc(O)cc2)C(=O)N2C(C(=O)O)=C(CSc3nnnn3C)CO[C@@H]21` (stereo not given in full) [moxalactam] (10 µM), the SARS-CoV-2 infection rate was 110%.

As for `CCC(C)SSc1ncc[nH]1` (stereo not given) (10 µM), the SARS-CoV-2 infection rate is 95%.

Consider `Oc1c(Cl)cc(Cl)c(Cl)c1Cc1c(O)c(Cl)cc(Cl)c1Cl` [hexachlorophene] (10 µM), for which the SARS-CoV-2 infection rate is 83.5%.

As for `Cc1c(NC(=O)c2cccnc2)c(=O)n(-c2ccccc2)n1C` [nifenazone] (10 µM), the SARS-CoV-2 infection rate was 102%.

Take `CCC(=O)O[C@@H]1CC(=O)O[C@H](C)C/C=C/C=C/[C@H](O)[C@H](C)C[C@H](CC=O)[C@H](O[C@@H]2O[C@H](C)[C@@H](O[C@H]3C[C@@](C)(O)[C@@H](OC(=O)CC)[C@H](C)O3)[C@H](N(C)C)[C@H]2O)[C@H]1OC` [midecamycin] (10 µM): the SARS-CoV-2 infection rate is 102%.

On to `CCCC(C(=O)OCCN(CC)CC)(c1ccccc1)c1ccccc1` [proadifen] (10 µM), for which the SARS-CoV-2 infection rate is 89.5%.

As to `CCOc1cc([C@@H](CS(C)(=O)=O)N2C(=O)c3cccc(NC(C)=O)c3C2=O)ccc1OC` [apremilast] (10 µM), the SARS-CoV-2 infection rate was 89%.

For `CN1CCC[C@@H](CC2c3ccccc3Sc3ccccc32)C1` (racemic) [metixene] (0.833333 µM), the SARS-CoV-2 infection rate is 86%.

On to `CCCCCCCCN=c1ccn(CCCCCCCCCCn2ccc(=NCCCCCCCC)cc2)cc1` [octenidine] (0.833333 µM), for which the SARS-CoV-2 infection rate was 108%.

With `CN1CCN(CCc2ccc(Cl)c(Cl)c2)CC1` (10 µM), the SARS-CoV-2 infection rate was 94%.

Take `C[C@H](NC(=O)Cc1cc(F)cc(F)c1)C(=O)N[C@@H]1C(=O)N(C)c2ccccc2-c2ccccc21` (10 µM): the SARS-CoV-2 infection rate is 119%.

With `Clc1ccccc1CN1CCc2sccc2C1` [ticlopidine] (10 µM), the SARS-CoV-2 infection rate is 92.5%.

Regarding `CCOC(=O)C1=C[C@@H](OC(CC)CC)[C@H](NC(C)=O)[C@@H](N)C1` [oseltamivir-phosphate] (10 µM), the SARS-CoV-2 infection rate was 85.5%.

Regarding `Cc1cc2c(cc1C(F)(F)F)N(C(=O)Nc1ccc(Oc3cccnc3C)nc1)CC2` (10 µM), the SARS-CoV-2 infection rate was 90.5%.

As for `CCCC[C@H](NC(=O)[C@@H]1[C@@H]2[C@H](CN1C(=O)[C@@H](NC(=O)NC1(CS(=O)(=O)C(C)(C)C)CCCCC1)C(C)(C)C)C2(C)C)C(=O)C(=O)NC1CC1` [narlaprevir] (10 µM), the SARS-CoV-2 infection rate is 111%.

`CCCCCCCCCCCC(=O)O` [lauric-acid] (10 µM): the SARS-CoV-2 infection rate was 96.5%.

`CC(C)OC(=O)N1CCC(Oc2ncnc3c2cnn3-c2ccc(S(C)(=O)=O)cc2F)CC1` (10 µM): the SARS-CoV-2 infection rate is 98%.

For the compound `C#C[C@]1(OC(=O)CCCCCC)CC[C@H]2[C@@H]3CCC4=CC(=O)CC[C@@H]4[C@H]3CC[C@@]21C` [norethisterone-enanthate] (10 µM), the SARS-CoV-2 infection rate is 96.5%.

Take `Clc1ccc(C(c2ccccc2Cl)C(Cl)Cl)cc1` (stereo not given) [mitotane] (10 µM): the SARS-CoV-2 infection rate was 112%.

With `N#CCNC(=O)c1ccc(-c2ccnc(Nc3ccc(N4CCOCC4)cc3)n2)cc1` (0.833333 µM), the SARS-CoV-2 infection rate was 103%.

As to `COc1ccc(OC)c([C@@H](O)CNC(=O)CN)c1` [midodrine] (10 µM), the SARS-CoV-2 infection rate is 108%.

Regarding `Clc1ccc(Nc2nnc(Cc3ccncc3)c3ccccc23)cc1` [vatalanib] (10 µM), the SARS-CoV-2 infection rate is 96%.

As for `COc1ccc2cc(-c3cc(-c4cc(Cl)cc(Cl)c4)nn3[C@@H](C)c3ccc(C(=O)NCCC(=O)O)cc3)ccc2c1` (10 µM), the SARS-CoV-2 infection rate was 106%.

`O=C(NO)c1cnc(N2CCN(S(=O)(=O)c3ccc4ccccc4c3)CC2)nc1` (10 µM): the SARS-CoV-2 infection rate is 115%.

Regarding `OCc1ccc(CO)o1` [2,5-furandimethanol] (10 µM), the SARS-CoV-2 infection rate is 112%.

With `Cc1csc(NC(=O)CSc2ccc(-c3ccccc3)nn2)n1` (10 µM), the SARS-CoV-2 infection rate is 68.5%.

As for `CC(C)(C)NCC(O)COc1cccc2c1CCC(=O)N2` (stereo not given) [carteolol] (10 µM), the SARS-CoV-2 infection rate was 96.5%.

For `CNC(=O)c1ccccc1Nc1nc(Nc2ccc(N3CCOCC3)cc2OC)ncc1Cl` (10 µM), the SARS-CoV-2 infection rate was 97.5%.

On to `N#C/C(=C\c1ccc(O)c(O)c1)C(=O)NCCCCc1ccccc1` (0.833333 µM), for which the SARS-CoV-2 infection rate was 89.5%.
